About 8,800 targets were measured; listed, in parts, are those with a hit and a random draw of the rest. About 0.5% of all pairs of compound and target were hits. Unmarked numbers belong to inactive results.
Assays:
Assay in all cases: log2 fold change, soluble protein after heating vs DMSO (PISA); higher = thermal stabilisation; K562 lysate, 10 uM; active = over 0.2 and 3.5 SD of the protein, either way, in both replicates (recomputed)
ibrutinib = compound: C=CC(=O)N1CCC[C@@H](n2nc(-c3ccc(Oc4ccccc4)cc3)c3c(N)ncnc32)C1 [ibrutinib]
In short: (§1)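 K562 pellets were dounce-homogenised in PBS pH 7.4 with 1 mM MgCl2, and the crude extract at 1 mg/mL protein was treated with 10 μM compound for 30 min. Aliquots were heated for 3 min across 48°C-58°C, pooled, and brought to 0.5% NP-40 at 4°C; soluble protein was the supernatant after 21,000xg for 90 min. Soluble protein was quantified by TMTpro 16plex LC-MS/MS with channel sums equalised, and reported as log2 fold change in thermal stability against DMSO controls, with values from duplicates.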

[1] = compound: CC(=O)c1cnc2ccc(-c3cc(Cl)c(O)c(Cl)c3)nc2c1N[C@H]1CC[C@H](CN(C)C)CC1
In short: as §1

ralimetinib = compound: CC(C)(C)Cn1c(N)nc2ccc(-c3[nH]c(C(C)(C)C)nc3-c3ccc(F)cc3)nc21 [ralimetinib]
In short: as §1

[2] = compound: CC(C)(O)CC(=O)NCCn1ccc2ncnc(Nc3ccc(Oc4cccc(C(F)(F)F)c4)c(Cl)c3)c21
In short: as §1

[3] = compound: CC(C)C1=C2N=C(C=C(N2N=C1)NCC3=CC=CC=C3)NCCCCCCN
In short: as §1

[4] = compound: CC1=C(C(CC(=O)N1)C2=CC=C(C=C2)C(F)(F)F)C(=O)NC3=C(C=C4C(=C3)C=NN4)F
In short: as §1

[5] = compound: CC1=C(C2=C(C=C1)C(=O)C3=CC=CC=C3N2CCCN)C
In short: as §1

[6] = compound: CC1=C(C=C(C=C1)NC(=O)C2=CC(=CC=C2)C(C)(C)C#N)NC3=CC4=C(C=C3)N=CN(C4=O)C
In short: as §1

[7] = compound: CC1=C(C=C(C=C1)NC(=O)C2=CC(=CC=C2)N(C)C)NC(=O)C3=CC=C(C=C3)O
In short: as §1

[8] = compound: CC1=CC=C(C=C1)SC2=C3C=C(SC3=CN=C2)C(=O)N
In short: as §1

vemurafenib = compound: CCCS(=O)(=O)Nc1ccc(F)c(C(=O)c2c[nH]c3ncc(-c4ccc(Cl)cc4)cc23)c1F [vemurafenib]
In short: as §1

[9] = compound: CCCS(=O)(=O)Nc1ccc(F)c(C(=O)c2c[nH]c3ncc(Cl)cc23)c1F
In short: as §1

barasertib = compound: CCN(CCCOc1ccc2c(Nc3cc(CC(=O)Nc4cccc(F)c4)[nH]n3)ncnc2c1)CCOP(=O)(O)O [barasertib]
In short: as §1

[10] = compound: CC[C@@H]1C(=O)N(C)c2cnc(Nc3ccc(C(=O)NC4CCN(C)CC4)cc3OC)nc2N1C1CCCC1
In short: as §1

volasertib = compound: CC[C@@H]1C(=O)N(C)c2cnc(Nc3ccc(C(=O)N[C@H]4CC[C@H](N5CCN(CC6CC6)CC5)CC4)cc3OC)nc2N1C(C)C [volasertib]
In short: as §1

[11] = compound: CCn1c(C(=O)N(C2CC2)C2CC2)cc2c3c(ncn3C)c(Nc3cc(C)n(C)n3)nc21
In short: as §1

[12] = compound: CCn1cc(-c2ccnc3[nH]c(-c4cccc(CN(C)C)c4)cc23)c(-c2ccc(NC(=O)N(C)C)cc2)n1
In short: as §1

[13] = compound: CN1CCC(CNc2ccc3ncc(-c4cccc(OC(F)(F)F)c4)n3n2)CC1
In short: as §1

saracatinib = compound: CN1CCN(CCOc2cc(OC3CCOCC3)c3c(Nc4c(Cl)ccc5c4OCO5)ncnc3c2)CC1 [saracatinib]
In short: as §1

sotrastaurin = compound: CN1CCN(c2nc(C3=C(c4c[nH]c5ccccc45)C(=O)NC3=O)c3ccccc3n2)CC1 [sotrastaurin]
In short: as §1

Sequence of UniProt Q92844 (Q92844 whole entry, looked up): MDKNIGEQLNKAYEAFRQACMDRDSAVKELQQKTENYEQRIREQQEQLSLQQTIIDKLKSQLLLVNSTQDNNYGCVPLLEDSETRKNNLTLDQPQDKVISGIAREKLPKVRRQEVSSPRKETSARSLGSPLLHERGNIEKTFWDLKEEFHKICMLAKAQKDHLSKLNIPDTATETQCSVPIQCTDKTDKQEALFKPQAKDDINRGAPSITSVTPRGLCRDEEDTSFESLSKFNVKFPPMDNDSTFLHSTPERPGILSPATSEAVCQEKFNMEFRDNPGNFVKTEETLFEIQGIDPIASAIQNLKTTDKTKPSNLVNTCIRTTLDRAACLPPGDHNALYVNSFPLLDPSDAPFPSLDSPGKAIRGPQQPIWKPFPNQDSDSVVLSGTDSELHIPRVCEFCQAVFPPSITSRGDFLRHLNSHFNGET
Sequence of UniProt P29353 (P29353 whole entry, looked up): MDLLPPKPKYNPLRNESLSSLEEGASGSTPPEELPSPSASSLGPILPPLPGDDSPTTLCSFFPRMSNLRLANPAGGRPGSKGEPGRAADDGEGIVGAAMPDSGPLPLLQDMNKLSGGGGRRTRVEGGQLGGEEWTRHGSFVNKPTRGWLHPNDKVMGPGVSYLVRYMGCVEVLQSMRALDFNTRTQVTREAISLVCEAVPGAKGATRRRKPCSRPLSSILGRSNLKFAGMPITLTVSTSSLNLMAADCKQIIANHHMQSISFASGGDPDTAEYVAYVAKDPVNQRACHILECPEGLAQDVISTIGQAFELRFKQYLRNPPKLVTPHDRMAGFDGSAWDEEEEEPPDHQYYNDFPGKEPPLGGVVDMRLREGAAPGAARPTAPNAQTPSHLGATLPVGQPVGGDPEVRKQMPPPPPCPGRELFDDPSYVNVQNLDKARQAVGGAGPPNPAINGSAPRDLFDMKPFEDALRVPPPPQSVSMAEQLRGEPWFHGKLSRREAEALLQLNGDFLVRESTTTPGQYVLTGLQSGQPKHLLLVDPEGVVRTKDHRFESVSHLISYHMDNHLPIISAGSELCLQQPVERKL
Sequence of UniProt Q15208 (Q15208 whole entry, looked up): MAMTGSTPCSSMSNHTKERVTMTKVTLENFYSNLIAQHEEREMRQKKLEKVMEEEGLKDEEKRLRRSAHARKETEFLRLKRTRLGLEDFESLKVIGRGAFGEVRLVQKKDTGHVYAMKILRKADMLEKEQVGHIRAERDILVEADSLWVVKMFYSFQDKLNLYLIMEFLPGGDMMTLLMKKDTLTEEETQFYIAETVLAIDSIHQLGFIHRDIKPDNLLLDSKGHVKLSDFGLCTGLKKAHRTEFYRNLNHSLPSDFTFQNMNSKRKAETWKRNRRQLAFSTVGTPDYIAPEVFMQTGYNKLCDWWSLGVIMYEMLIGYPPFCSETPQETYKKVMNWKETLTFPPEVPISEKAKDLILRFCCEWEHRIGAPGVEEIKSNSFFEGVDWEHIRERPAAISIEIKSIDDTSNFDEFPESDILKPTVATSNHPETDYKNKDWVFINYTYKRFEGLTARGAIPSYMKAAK
Sequence of UniProt Q13586 (Q13586 whole entry, looked up): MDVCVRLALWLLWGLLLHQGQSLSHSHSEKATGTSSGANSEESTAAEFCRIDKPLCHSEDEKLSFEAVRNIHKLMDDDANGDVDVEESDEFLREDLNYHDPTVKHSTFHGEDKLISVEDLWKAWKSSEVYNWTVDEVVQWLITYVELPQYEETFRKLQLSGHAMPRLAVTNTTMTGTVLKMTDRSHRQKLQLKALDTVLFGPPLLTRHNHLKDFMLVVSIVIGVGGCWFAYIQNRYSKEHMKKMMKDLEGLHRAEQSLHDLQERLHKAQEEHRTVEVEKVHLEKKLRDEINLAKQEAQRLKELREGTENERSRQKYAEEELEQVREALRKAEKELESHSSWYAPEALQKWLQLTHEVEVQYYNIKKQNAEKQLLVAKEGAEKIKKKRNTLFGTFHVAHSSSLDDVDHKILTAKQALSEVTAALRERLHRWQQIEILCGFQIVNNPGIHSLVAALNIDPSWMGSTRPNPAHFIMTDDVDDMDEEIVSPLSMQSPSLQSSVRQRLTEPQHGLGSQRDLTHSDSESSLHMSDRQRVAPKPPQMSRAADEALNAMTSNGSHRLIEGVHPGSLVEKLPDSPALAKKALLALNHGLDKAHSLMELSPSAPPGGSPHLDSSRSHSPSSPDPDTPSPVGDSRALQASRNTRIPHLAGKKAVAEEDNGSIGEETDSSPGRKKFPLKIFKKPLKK
Sequence of UniProt Q13148 (Q13148 whole entry, looked up): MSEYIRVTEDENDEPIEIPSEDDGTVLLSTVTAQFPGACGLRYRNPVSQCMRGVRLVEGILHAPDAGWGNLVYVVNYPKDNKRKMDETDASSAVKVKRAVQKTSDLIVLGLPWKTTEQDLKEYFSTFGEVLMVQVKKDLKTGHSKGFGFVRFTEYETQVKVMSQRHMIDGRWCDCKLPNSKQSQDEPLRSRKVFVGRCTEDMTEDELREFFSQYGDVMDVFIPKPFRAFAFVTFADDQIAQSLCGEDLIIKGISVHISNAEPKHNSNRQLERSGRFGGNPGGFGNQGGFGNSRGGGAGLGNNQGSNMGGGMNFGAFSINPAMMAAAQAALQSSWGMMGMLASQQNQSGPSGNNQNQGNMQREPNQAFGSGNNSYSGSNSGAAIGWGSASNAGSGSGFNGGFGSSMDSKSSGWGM
Sequence of UniProt O00506 (O00506 whole entry, looked up): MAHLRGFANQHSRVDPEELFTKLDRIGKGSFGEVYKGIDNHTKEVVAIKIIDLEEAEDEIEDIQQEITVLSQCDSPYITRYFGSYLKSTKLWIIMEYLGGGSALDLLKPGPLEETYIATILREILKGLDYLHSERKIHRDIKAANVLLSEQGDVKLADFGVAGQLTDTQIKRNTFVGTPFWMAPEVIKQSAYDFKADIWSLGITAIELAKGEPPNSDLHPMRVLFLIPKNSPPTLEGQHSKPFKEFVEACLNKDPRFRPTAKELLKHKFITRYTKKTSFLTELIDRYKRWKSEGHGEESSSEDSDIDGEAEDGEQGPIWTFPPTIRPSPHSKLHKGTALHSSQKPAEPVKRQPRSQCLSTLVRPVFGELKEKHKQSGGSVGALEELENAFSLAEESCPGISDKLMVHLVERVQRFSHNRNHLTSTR
Sequence of UniProt Q86US8 (Q86US8 whole entry, looked up): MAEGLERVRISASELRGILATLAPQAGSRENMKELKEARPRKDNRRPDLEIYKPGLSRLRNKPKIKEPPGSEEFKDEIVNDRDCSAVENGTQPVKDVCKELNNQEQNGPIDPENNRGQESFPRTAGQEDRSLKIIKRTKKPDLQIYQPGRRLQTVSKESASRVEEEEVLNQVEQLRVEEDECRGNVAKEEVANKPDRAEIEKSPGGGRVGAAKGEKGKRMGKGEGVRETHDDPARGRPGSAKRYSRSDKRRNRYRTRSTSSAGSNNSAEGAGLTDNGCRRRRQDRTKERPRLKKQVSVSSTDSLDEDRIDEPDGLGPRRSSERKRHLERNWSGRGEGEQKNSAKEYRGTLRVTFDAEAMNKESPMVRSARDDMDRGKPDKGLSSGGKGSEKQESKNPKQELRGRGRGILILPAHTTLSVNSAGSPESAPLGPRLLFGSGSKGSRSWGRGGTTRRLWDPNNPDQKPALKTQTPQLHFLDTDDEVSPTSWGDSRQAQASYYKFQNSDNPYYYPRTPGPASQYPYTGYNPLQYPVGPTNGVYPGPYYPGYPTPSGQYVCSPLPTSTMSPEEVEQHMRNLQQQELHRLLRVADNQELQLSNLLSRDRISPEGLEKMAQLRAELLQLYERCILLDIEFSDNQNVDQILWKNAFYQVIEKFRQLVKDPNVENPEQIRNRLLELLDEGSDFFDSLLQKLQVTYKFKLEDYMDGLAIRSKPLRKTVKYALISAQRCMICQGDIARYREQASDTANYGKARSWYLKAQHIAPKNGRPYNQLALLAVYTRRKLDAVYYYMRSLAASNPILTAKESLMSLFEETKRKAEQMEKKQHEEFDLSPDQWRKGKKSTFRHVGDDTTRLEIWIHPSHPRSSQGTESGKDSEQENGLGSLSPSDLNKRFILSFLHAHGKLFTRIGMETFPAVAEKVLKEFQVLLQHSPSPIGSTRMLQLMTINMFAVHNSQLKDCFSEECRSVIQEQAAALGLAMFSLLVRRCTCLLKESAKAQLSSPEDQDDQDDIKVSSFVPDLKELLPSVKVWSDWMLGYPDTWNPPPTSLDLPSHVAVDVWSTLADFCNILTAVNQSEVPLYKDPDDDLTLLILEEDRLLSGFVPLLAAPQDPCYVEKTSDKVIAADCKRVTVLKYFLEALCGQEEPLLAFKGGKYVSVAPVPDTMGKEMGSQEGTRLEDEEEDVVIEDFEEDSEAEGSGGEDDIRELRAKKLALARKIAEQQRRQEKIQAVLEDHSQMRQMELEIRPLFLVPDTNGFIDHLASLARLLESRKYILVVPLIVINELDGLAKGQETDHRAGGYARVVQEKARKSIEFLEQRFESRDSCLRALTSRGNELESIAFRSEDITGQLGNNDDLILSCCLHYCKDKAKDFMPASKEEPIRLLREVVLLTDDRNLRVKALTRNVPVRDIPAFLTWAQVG
Sequence of UniProt Q9NP77 (Q9NP77 whole entry, looked up): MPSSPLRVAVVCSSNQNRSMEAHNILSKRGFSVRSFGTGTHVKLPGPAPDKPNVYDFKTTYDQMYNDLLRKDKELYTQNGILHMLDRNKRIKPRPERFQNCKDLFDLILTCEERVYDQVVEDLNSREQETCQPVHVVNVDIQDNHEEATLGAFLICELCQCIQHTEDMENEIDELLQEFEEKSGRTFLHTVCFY

Target	log2 fold change (ibrutinib)	log2 fold change [1]	log2 fold change (ralimetinib)	log2 fold change [2]	log2 fold change [3]	log2 fold change [4]	log2 fold change [5]	log2 fold change [6]	log2 fold change [7]	log2 fold change [8]	log2 fold change (vemurafenib)	log2 fold change [9]	log2 fold change (barasertib)	log2 fold change [10]	log2 fold change (volasertib)	log2 fold change [11]	log2 fold change [12]	log2 fold change [13]	log2 fold change (saracatinib)	log2 fold change (sotrastaurin)
STIM1 (UniProt Q13586)	0.033	0.043	0.023	-0.021	0.027	0.003	0.023	0.001	0.008	0.027	0.003	0.012	0.036	-0.076	0.006	0.048	0.259	-0.205	0.003	-0.01
SSU72 (UniProt Q9NP77)	0.075	0.031	0.026	-0.002	0.038	-0.018	0.025	0.001	0.015	0.03	-0.018	0.001	0.018	-0.064	-0.045	-0.049	-0.325 (active)	0.171	-0.001	0.018
TARDBP (UniProt Q13148)	-0.161	0.052	-0.004	-0.076	0.015	0.019	0.068	-0.059	0.01	0.019	0.027	0.016	0.151	0.007	-0.125	0.169	-0.008	-0.069	0.058	-0.032
STK38 (UniProt Q15208)	0.008	0.361 (active)	0.036	0.048	0.025	0.006	0.017	0.014	-0.003	0.002	-0.046	-0.012	0.031	-0.112	-0.092	0.019	0.122	0.002	-0.019	0.02
SMG6 (UniProt Q86US8)	0.071	-0.061	0.034	-0.016	0.012	0.074	0.006	0.004	0.047	0.059	0.12	-0.006	0.014	-0.139	-0.031	0.038	-0.16	0.141	0.036	0.098
TANK (UniProt Q92844)	0.042	0.086	-0.049	-0.003	0.044	0.061	0.018	0	0.054	0.002	0.023	0.004	0.007	-0.026	-0.02	0.004	0.18	-0.054	0.01	0
SHC1 isoform 6 (UniProt P29353)	0.053	-0.007	-0.02	-0.041	-0.007	-0.016	-0.006	-0.004	0.002	-0.008	0.028	0.003	0.008	-0.027	0.01	-0.035	0.635 (active)	-0.163	-0.007	0.017
STK25 (UniProt O00506)	-0.021	0.165	-0.071	0.007	-0.006	-0.02	-0.038	-0.042	0.035	-0.025	-0.018	-0.005	0.017	-0.034	-0.078	-0.042	-0.037	0.016	-0.026	0.022
